In the library only some 5.8% were active in any assay of this set; here they are far more common.
KB-V1 cytotox: kills drug-selected multidrug resistant KB-V1 cells; AID 1347076; actives 3.4% (n = 400,000); Potency, µM (highest dose often 46.1 µM), usual class: cytotoxic; KB-V1 MDR cells viability, CellTiter-Glo, 72 h; further: on the % scale 0 is the no-effect control and ±100 the full control effect; nearly all actives have a fitted effect of over 60% in size
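qHTS viability screen in drug-selected KB-V1 MDR cells: 72 h compound treatment at 37 degrees C, ATP luminescence end point.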
ALOX12 inh: inhibitors of human 12S-lipoxygenase ALOX12; P18054; purified 12hLO, xylenol orange hydroperoxide absorbance; Potency, µM (titrated, usually from 108 µM), for inactives: at the top dose activity change, negative = inhibition, hits mostly inhibitors; actives 1.1% (n = 580,000); AID 1671190; further: on the % scale 0 is the no-effect control and ±100 the full control effect
Target sequence (P18054 whole entry, looked up): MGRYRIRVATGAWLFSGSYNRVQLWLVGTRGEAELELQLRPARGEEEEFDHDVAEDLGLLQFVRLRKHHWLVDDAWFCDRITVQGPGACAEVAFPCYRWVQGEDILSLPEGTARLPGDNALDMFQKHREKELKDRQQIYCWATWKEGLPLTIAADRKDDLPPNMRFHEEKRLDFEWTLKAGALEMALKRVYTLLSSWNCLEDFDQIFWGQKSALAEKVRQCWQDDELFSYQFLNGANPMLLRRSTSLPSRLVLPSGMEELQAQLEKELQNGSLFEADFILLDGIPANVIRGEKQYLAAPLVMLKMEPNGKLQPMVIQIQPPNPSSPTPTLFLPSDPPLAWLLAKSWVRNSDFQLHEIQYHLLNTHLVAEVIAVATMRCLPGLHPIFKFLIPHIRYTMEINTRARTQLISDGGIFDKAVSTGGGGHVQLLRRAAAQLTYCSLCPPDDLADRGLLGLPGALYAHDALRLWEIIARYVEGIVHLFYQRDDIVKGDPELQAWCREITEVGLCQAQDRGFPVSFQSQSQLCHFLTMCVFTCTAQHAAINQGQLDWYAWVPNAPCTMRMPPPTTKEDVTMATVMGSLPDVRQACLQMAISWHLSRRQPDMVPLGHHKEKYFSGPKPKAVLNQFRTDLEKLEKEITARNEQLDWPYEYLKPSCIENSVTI
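Purified human 12hLO at 150 nM in 25 mM Hepes, 0.01% Triton X-100, pH 7.0, preincubated 15 min at room temperature with compound. Reaction started with 40 uM arachidonic acid, 30 min at room temperature. Hydroperoxide measured by Fe-xylenol orange, 573/405 nm absorbance ratio.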
KB-3-1 cytotox: KB-3-1 parental cell cytotoxicity. AID 1347075. KB-3-1 viability, CellTiter-Glo ATP luminescence, 72 h. actives 1.4% (n = 400,000). Potency, µM (top dose mostly 46.1 µM), hits mostly cytotoxic; further: on the % scale 0 is the no-effect control and ±100 the full control effect; nearly all actives have a fitted effect of over 60% in size
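Screening of KB-3-1 cells (DMEM, 10% FBS, phenol-red free) ran from lowest to highest compound concentration; after 72 h at 37 °C viability was read luminescently and curves fitted.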
PINK1 modulator: changes PINK1 expression | Potency, µM (series often up to 76.6 µM), for inactives: top-dose activation (PINK1 increase), hits mostly activators | actives 0.2% (n = 410,000) | PINK1 immunofluorescence, high-content cytometry, 24 h | AID 624263; active means well fitted activation curve with a large enough effect; inconclusive means small, poorly fitted or top-dose-only effect; cell line not stated here; further: % of control where 0% means no effect; nearly all actives have a fitted effect of over 65% in size
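Decision-based qHTS: stable cells, 24 h exposure to five compound concentrations, CCCP as control. Fixed cells stained for PINK1 plus nuclear, mitochondrial and cell markers, cytometer read.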
SW480 rerep: induces DNA re-replication in SW480 colon adenocarcinoma cells | actives 1.8% (n = 340,000) | AID 624297 | SW480 DNA re-replication, Hoechst DNA content imaging, 48 h | Potency, µM (doses to about 46.1 µM), for the others: top-dose re-replication activation, actives largely listed as activators; further: % of control where 0% means no effect; nearly all actives have a fitted effect of over 55% in size
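Image-based DNA-content assay: after two days of treatment, nuclei were labelled with the DNA dye Hoechst and imaged, and hits were compounds raising the count of nuclei showing high fluorescence intensity.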
MCF10A rereplic: induces DNA re-replication in MCF 10a normal breast cells; Potency, µM (doses to about 46.1 µM), for the others: at the highest dose activity, positive = re-replication, actives largely listed as activators; MCF 10A DNA re-replication, Hoechst nuclear intensity, 48 h; actives 2.9% (n = 350,000); further: % of control where 0% means no effect; nearly all actives have a fitted effect of over 50% in size
* = called active by the depositor; i = inactive; u = inconclusive; x = not tested or not shown; [ ] = remark or other dose. Unless noted, the call rests on the fitted dose curve; in most records, active means well fitted curve in the direction sought with a large enough effect; inconclusive means small, poorly fitted or top-dose-only effect, or another doubt; inactive means no such curve, though single readings can be large; an effect the other way counts as inactive or inconclusive. Potency means the concentration at half of the fitted maximal effect.

SMILES | KB-V1 cytotox | ALOX12 inh | KB-3-1 cytotox | PINK1 modulator | SW480 rerep | MCF10A rereplic
CCN(C(=O)COC(=O)/C=C/c1c(C)nn(Cc2ccc(C)cc2)c1C)C1CCS(=O)(=O)C1 (stereo unspecified) | i | u | i | 0.1% | 16.4µM* | -2.8%[9.22 µM]
CCCC(=O)Nc1nnc(Cc2ccccc2F)s1 | x | 2.8% | x | x | x | x
O=C(CSc1nccc(=O)[nH]1)Nc1cc(C(F)(F)F)ccc1N1CCOCC1 | i | -5.0% | i | -3.2% | -2.2% | -2.0%
Cc1cc(N2CCCCS2(=O)=O)cc(C)c1S(=O)(=O)N(C)CCc1ccncc1 | x | 8.8% | x | x | x | x
Cc1ccc(NC(=S)NCCSc2ccc(Cl)cc2)c(C)c1 | i | u | i | 3.9% | u | 23.1µM*
Cc1cc(Cl)ccc1NC(=S)NCCCO | i | -24.8% | i | -1.4% | -3.1% | 7.2%
COc1ccc(Br)cc1CN1C(=O)NC2(CCCCCC2)C1=O | i | u | i | -1.6% | -4.3% | 23.4%
C=CCn1c(SCC(=O)Nc2cc(C)ccc2OC)nnc1-c1ccco1 | i | 0.0% | i | -0.4% | -2.8% | 7.2%
COc1ccc(OC)c(Nc2c3ccccc3nc3ccccc23)c1 | 20.6µM* | u | 11.6µM* | u | 20.6µM* | 20.6µM*
Cn1c(CNc2cccc(Br)c2)c(C#N)c2ccccc21 | x | -8.7% | x | x | x | x
O=C1CCCC2=C1C(c1ccccc1Cl)CC(=O)N2c1ccccc1F (stereo unspecified) | x | -4.4% | x | x | x | x
O=C1CCCC2=C1C1(CCOCC1)N=C(Nc1nc3ccccc3o1)N2 | i | x | i | x | x | x
CCCCS(=O)(=O)Nc1ccc2c(c1)ncn2C1CCCCC1 | u | 10.0% | i | 2.9%[38.3 µM] | 3.2% | 23.1µM*
COc1ccc(Nc2nccc3c(=O)cc(N4CCOCC4)oc23)cn1 | x | 25.1µM* | x | x | x | x
Cc1ccc(Cl)cc1NC(=S)NCCCSC1CCCCC1 | u | 35.5µM* | u | u | 15.1% | u
C=CCn1c(SCC(=O)Nc2cc(C)c(Cl)cc2OC)nnc1-c1ccco1 | 2.31µM* | -19.9% | i | -4.0%[38.3 µM] | -12.2% | 17.8%
COc1ccc(C2=Nn3c(nnc3-c3ccccc3F)SC2)cc1OCC1CC1 | u | -14.8% | 13µM* | 6.4% | 18.4µM* | u
Cc1cccc(C(=O)Nc2ccc(C(=O)Nc3ccc(O)cc3)cc2)c1 | i | 41.7% | i | 5.3% | -0.7% | 14.6µM*
COc1ccc(C(=O)CN2CCN(c3ccc(Cl)cc3)CC2)cc1OC | i | u | i | -1.8% | 18.9% | 13.0%
CN(C)CCN(Cc1ccccc1)C(=O)Nc1ccc(C(=O)NCC(F)(F)F)cc1 | x | 22.8% | x | x | x | x
FC(F)(F)c1cccc(-c2ccn3ncnc3n2)c1 | 20.6µM* | -12.3% | i | 0.4% | 10.5% | 7.4%
Cc1ccc(/C=C/c2nc3sc(C(=O)O)c(C)c3c(=O)[nH]2)cc1[N+](=O)[O-] | i | -19.9% | i | 3.7% | 3.5% | 6.3%
COC(=O)c1ccc(N2CCC(C)CC2)c(N)c1 | u | u | i | 4.0%[38.3 µM] | u | 20.6µM*
COc1ccc(Nc2oc(-c3ccc(OC)cc3)nc2C#N)cc1 | i | 431.2% | i | 2.9% | -31.0% | 0.1%
O=C(CSc1cccc[n+]1[O-])CSc1cccc[n+]1[O-] | u | 6.9% | i | -1.9% | 6.51µM* | -14.0%
SMILES | KB-V1 cytotox | ALOX12 inh | KB-3-1 cytotox | PINK1 modulator | SW480 rerep | MCF10A rereplic
O=C(NCc1ccccn1)c1cc(-c2ccccc2Cl)nc2ccccc12 | 18.4µM* | -2.5% | i | -1.9% | -33.0% | 1.0%
Cc1cccn2c(=O)c3cc(C(=O)NC(C)C)c(=N)n(Cc4ccncc4)c3nc12 | i | 218.5% | i | 0.6% | 20.6µM* | 16.4µM*
C/C(=N\N=C(/N)SC1CC(=O)N(c2ccc(Cl)cc2)C1=O)c1cccs1 (stereo unspecified) | i | -1.4% | i | -1.1% | 19.4% | u
COc1ccc2c(C)c(CC(=O)N3CCOCC3)c(=O)oc2c1 | x | 8.6% | x | x | x | x
COc1cc(C#N)ccc1OC(C)C(=O)c1ccc(Cl)cc1 (stereo unspecified) | x | -14.6% | x | x | x | x
CC(=O)c1c(O)c(C)c(O)c2c1OC1=CC(=O)C(C(C)=O)C(=O)[C@@]12C (stereo partly specified) | i | u | u | 1.1% | 2.6% | 3.66µM*
C=CCn1c(=NC(=O)c2ccc(S(=O)(=O)N3CCc4ccccc4C3)cc2)sc2cc(S(N)(=O)=O)ccc21 | u | -1.7% | i | 0.0% | u | 9.2µM*
Cc1ccccc1OCC(O)CNC1CCC(NCC(O)COc2ccccc2C)CC1 (stereo unspecified) | 18.4µM* | u | 3.26µM* | -2.0% | 4.11µM* | u
NNc1cc(Cl)c(Cl)cc1Cl | x | 7.08µM* | x | x | x | x
COCCNC(=S)N/N=C(\C)c1ccc(OC)cc1 | i | u | i | -1.4% | -3.6% | 3.9%
COc1ccc(CNC(=O)c2nc(-c3nn(-c4ccc(C)cc4)c(=O)n(C)c3=O)no2)cc1 | x | -8.4% | x | x | x | x
Oc1c(C(Nc2ccccn2)c2ccccc2)cc(Cl)c2cccnc12 (stereo unspecified) | i | x | u | x | x | x
Cc1ccc2nc3c(cc(C(=O)NCCCn4ccnc4)n3C)c(=O)n2c1 | i | 28.3% | i | -4.0% | u | 14.6µM*
O=C1c2cc(N3CCOCC3)nc(-c3cnc4[nH]ccc4c3)c2CN1CC(F)(F)F | x | 45.7%[176 µM] | x | x | x | x
Brc1ccc2nc(-c3ccco3)c(CC3CCCCC3)n2c1 | i | 15.8µM* | i | 0.2% | x | x
Cc1cccn2c(=O)c3cc(C(=O)NCC4CCCO4)c(=N)n(Cc4cccnc4)c3nc12 (stereo unspecified) | i | 0.0% | i | 0.9% | 9.2µM* | 13µM*
Cc1ccc(Cc2c(-c3ccco3)nc3ccc(Br)cn23)cc1 | i | 39.8µM* | i | 1.5% | x | x
COc1ccccc1CNc1nc(-c2cccc(NS(C)(=O)=O)c2)nc2ccccc12 | x | u | x | 0.5% | x | x
O=C(O)Cn1ccc2cc(OCCc3cccc(-c4ccc(F)cc4)c3)cnc21 | x | 50.1µM* | x | x | x | x
Cc1ccc(C)c(S(=O)(=O)N2CCN(C(=O)c3cc(-c4cccs4)nn3-c3ccccc3)CC2)c1 | 6.51µM* | 15.0% | u | 1.0% | -0.5% | u
CN(CC(=O)NC1CCCCNC1=O)Cc1ccc(Br)cc1 (stereo unspecified) | x | 59.3% | x | x | x | x
COc1ccc2c(c1)CCc1c(C(=O)N3CCCc4ccccc43)noc1-2 | 7.31µM* | -18.8% | 20.6µM* | -5.0%[38.3 µM] | 11.6% | u

Source: PubChem BioAssay
